# Test results published in publication PMC7862700, “An all-to-all approach to the identification of sequence-specific readers for epigenetic DNA modifications on cytosine”.
# Columns and labels:
# Assay in all cases: DAPPL (digital affinity profiling via proximity ligation, sequencing); 10 mM Tris-HCl pH 7.5, 50 mM NaCl, 1 mM DTT, 4% glycerol, room temperature, 30 min; GST-TFs on glutathione beads, 16-mer random dsDNA library, 0.1% formaldehyde crosslink after washing; high values mean tight binding
# Conditions in all cases: protein: recombinant; tags: N-terminal GST; dsDNA, one strand shown
# ELK1 = molecular target: T1, ELK1 (Homo sapiens, UniProt P19419 1-428)
# T1 sequence: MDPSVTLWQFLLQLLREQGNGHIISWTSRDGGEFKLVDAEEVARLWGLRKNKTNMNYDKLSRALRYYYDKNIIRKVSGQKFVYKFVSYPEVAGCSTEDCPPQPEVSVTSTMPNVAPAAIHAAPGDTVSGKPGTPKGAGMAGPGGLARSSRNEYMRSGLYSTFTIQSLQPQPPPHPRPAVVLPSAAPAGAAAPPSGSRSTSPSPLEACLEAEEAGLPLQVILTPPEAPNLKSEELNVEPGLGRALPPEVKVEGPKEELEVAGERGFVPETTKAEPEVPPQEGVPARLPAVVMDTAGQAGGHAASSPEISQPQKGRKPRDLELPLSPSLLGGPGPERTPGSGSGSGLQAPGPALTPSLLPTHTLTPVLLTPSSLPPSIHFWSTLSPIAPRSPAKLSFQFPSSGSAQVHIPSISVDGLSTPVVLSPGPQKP
# Method in brief: (§1)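 Pools were built from human transcription factors expressed in yeast as GST fusions, captured on glutathione beads and DNA-barcoded, along with a tag-only sample. Incubation with 200 nmole of a 16-mer random double-stranded DNA library lasted 30 min at room temperature in Tris/NaCl/DTT/glycerol buffer, and was followed by washing, 0.1% formaldehyde crosslinking, proximity ligation, PCR amplification and Illumina NextSeq500 sequencing. Binding signal is the quotient of each hexamer's read frequency for a factor and its frequency for the tag-only sample.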
# GABPA = molecular target: T2, GABPA (Homo sapiens, UniProt Q06546 1-454)
# T2 sequence: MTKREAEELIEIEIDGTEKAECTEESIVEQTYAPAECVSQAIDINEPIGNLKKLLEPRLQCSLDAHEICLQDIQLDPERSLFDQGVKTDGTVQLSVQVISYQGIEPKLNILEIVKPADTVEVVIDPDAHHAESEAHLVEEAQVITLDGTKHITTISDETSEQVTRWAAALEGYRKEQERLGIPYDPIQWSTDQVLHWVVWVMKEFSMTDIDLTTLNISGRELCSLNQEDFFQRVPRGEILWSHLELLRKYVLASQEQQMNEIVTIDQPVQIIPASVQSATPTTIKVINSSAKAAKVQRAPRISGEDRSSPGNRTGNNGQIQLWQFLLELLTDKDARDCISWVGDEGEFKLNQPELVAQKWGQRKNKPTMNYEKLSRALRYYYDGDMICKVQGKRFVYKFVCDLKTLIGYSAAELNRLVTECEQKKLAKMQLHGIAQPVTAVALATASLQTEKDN
# Method in brief: as §1
# ERG = molecular target: T3, ERG (Homo sapiens, UniProt P11308 1-479)
# T3 sequence: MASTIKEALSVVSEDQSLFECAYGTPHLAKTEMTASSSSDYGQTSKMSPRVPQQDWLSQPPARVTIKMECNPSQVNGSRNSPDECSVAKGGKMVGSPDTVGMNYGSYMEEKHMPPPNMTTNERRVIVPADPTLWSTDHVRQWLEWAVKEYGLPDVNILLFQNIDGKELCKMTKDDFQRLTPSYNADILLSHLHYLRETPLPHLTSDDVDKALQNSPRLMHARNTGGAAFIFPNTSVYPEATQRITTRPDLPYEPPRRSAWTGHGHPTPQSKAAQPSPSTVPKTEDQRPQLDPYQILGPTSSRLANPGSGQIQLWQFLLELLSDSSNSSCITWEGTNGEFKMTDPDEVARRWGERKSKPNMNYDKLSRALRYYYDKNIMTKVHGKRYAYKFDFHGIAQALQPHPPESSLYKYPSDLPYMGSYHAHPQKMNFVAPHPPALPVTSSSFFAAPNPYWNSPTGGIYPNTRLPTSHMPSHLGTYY
# Method in brief: as §1
# ELF1 = ELF1 (Homo sapiens, UniProt P32519 1-619)
# Method in brief: as §1
# EHF = molecular target: T4, EHF (Homo sapiens, UniProt Q9NZC4 1-300)
# T4 sequence: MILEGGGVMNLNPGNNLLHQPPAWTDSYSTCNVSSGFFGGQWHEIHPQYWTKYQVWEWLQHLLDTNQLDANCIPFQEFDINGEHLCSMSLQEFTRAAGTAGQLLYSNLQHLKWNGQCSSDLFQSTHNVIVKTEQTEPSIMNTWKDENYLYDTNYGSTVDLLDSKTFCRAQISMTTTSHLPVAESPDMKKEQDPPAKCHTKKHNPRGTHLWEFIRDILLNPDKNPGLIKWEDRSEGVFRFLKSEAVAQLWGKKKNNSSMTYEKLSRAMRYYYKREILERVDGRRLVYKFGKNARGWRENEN
# Method in brief: as §1
# SPIB = SPIB (Homo sapiens, UniProt Q01892 1-262)
# Method in brief: as §1
# FEV = molecular target: T5, FEV (Homo sapiens, UniProt Q99581 1-238)
# T5 sequence: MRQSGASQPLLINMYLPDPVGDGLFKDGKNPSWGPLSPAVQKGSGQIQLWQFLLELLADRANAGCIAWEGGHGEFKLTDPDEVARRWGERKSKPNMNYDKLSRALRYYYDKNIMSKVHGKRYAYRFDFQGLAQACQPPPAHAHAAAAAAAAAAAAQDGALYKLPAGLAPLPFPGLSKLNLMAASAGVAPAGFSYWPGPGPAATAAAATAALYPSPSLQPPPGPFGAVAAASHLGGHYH
# Method in brief: as §1
# ETV5 = ETV5 (Homo sapiens, UniProt P41161 1-510)
# Method in brief: as §1
# ELF4 = ELF4 (Homo sapiens, UniProt Q99607 1-663)
# Method in brief: as §1
# ELK4 = molecular target: T6, ELK4 (Homo sapiens, UniProt P28324-2 1-405)
# T6 sequence: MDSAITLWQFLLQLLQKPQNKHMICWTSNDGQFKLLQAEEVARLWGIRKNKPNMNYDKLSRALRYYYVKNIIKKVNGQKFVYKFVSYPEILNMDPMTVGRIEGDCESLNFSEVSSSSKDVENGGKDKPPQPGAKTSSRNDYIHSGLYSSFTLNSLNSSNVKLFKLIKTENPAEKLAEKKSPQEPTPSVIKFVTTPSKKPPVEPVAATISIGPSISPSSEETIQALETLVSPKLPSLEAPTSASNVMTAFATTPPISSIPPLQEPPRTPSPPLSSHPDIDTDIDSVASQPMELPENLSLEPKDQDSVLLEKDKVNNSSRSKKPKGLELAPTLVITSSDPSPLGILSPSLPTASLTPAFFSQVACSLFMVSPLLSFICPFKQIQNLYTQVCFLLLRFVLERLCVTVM
# Method in brief: as §1
# Chain of ETV5 (P41161 whole entry): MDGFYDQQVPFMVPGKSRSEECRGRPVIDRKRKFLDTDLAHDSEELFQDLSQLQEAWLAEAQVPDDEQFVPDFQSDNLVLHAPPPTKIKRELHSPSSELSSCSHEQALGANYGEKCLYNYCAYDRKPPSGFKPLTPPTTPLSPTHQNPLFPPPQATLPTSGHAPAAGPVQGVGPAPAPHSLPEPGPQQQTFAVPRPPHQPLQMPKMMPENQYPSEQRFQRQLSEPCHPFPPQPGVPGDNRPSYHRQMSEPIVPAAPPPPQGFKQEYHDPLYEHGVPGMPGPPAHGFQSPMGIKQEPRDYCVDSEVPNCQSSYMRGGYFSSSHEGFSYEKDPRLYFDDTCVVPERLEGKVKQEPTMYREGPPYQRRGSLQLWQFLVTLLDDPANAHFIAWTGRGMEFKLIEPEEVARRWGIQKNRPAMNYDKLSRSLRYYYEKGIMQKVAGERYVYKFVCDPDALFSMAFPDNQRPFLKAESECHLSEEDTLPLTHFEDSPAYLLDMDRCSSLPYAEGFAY
# Chain of SPIB (Q01892 whole entry): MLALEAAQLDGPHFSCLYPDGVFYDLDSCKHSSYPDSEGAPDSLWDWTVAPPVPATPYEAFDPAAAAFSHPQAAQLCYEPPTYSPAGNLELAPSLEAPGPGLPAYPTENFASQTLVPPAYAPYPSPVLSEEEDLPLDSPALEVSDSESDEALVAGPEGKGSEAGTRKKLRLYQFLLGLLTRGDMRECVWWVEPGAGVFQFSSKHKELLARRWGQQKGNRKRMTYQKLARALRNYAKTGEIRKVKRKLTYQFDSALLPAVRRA
# Chain of ELF4 (Q99607 whole entry): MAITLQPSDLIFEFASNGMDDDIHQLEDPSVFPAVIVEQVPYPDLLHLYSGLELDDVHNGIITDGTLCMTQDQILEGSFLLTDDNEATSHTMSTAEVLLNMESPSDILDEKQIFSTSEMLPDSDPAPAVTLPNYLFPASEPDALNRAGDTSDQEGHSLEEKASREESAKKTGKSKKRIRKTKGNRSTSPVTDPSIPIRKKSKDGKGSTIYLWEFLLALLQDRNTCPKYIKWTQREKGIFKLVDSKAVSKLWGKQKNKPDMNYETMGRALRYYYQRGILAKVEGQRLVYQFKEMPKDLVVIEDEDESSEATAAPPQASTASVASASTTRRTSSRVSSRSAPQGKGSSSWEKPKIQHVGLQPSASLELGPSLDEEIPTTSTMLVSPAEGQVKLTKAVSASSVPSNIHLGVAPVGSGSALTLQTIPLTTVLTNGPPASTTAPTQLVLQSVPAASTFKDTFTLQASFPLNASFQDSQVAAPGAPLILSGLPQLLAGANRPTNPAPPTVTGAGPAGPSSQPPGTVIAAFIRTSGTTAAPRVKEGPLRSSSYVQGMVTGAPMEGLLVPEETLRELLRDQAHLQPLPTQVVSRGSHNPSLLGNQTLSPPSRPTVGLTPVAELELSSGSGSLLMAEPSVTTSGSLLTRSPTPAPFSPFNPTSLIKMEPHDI
# Chain of ELF1 (P32519 whole entry): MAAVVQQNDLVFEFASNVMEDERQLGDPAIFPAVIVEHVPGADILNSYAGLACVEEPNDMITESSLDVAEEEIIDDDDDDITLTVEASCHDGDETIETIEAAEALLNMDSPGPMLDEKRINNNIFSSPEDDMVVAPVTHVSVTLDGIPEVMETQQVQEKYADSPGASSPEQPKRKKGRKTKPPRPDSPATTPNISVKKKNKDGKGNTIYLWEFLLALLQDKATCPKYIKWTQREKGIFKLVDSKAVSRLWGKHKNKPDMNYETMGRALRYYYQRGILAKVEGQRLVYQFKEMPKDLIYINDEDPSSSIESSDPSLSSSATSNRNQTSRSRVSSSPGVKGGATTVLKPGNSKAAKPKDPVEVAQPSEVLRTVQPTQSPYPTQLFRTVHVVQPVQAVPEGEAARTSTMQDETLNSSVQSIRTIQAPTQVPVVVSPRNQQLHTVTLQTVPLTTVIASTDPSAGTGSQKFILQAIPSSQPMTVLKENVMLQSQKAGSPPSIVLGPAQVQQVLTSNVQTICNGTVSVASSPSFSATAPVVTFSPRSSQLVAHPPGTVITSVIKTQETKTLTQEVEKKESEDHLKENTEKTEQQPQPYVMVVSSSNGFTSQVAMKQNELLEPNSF
sequence,measurement,setting,value
ACCATT,binding signal,ELK1,"1.11 fold enrichment (6-mer frequency, TF over GST control)"
same,binding signal,GABPA,"1.1 fold enrichment (6-mer frequency, TF over GST control)"
same,binding signal,ERG,"1.12 fold enrichment (6-mer frequency, TF over GST control)"
same,binding signal,ELF1,"1.1 fold enrichment (6-mer frequency, TF over GST control)"
same,binding signal,EHF,"1.11 fold enrichment (6-mer frequency, TF over GST control)"
same,binding signal,SPIB,"1.11 fold enrichment (6-mer frequency, TF over GST control)"
same,binding signal,FEV,"1.15 fold enrichment (6-mer frequency, TF over GST control)"
same,binding signal,ETV5,"1.08 fold enrichment (6-mer frequency, TF over GST control)"
same,binding signal,ELF4,"1.19 fold enrichment (6-mer frequency, TF over GST control)"
same,binding signal,ELK4,"1.15 fold enrichment (6-mer frequency, TF over GST control)"
